# Where a name gives a salt, the structure may show the parent alone.
# Test system: Saccharomyces cerevisiae BY4741 SeMeCo community
# Assay: z-score of subpopulation abundance vs DMSO median, subpopulation auxotrophic for HLUM; higher = larger share of this subpopulation than in DMSO controls
# Conditions: 10 µM; 24 h; SM minimal medium; subpopulation (auxotrophy): HLUM
# Experimental: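 Fluorescent four-plasmid SeMeCo (self-establishing metabolically cooperating S. cerevisiae BY4741 community; plasmids pH-mRuby2, pL-mWasabi, pU-eCFP, pM-TagRFP657) was grown 24 h in minimal SM medium with each Selleck FDA-approved drug at 10 µM in 384-well plates. Cells were fixed and imaged by high-content confocal microscopy. For each auxotrophic subpopulation (and the prototroph), a z-score gives the deviation from the DMSO vehicle-control population median.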
row,SMILES,z-score of subpopulation abundance
1,CC[C@H]1[C@@H]2C[C@H]3[C@@H]4N(C)c5ccccc5[C@]45C[C@@H]([C@@H]2[C@H]5O)N3[C@@H]1O [Ajmaline],-0.76
2,Cc1cc(C(C#N)c2ccc(Cl)cc2)c(Cl)cc1NC(=O)c1cc(I)cc(I)c1O (centres undefined) [Closantel],0.27
3,CN1[C@@H]2CC[C@H]1C[C@@H](OC(=O)[C@H](CO)c1ccccc1)C2 [Hyoscyamine],0.62
4,NCCc1c[nH]c2ccc(O)cc12 [Serotonin HCl],0.3
5,CN1[C@@H]2C[C@@H](OC(=O)[C@H](CO)c3ccccc3)C[C@H]1[C@@H]1O[C@@H]12 [Scopolamine HBr],-0.88
6,C[CH2][Hg][S]c1ccccc1C(=O)[O-].[Na+] [Thimerosal],63.5
7,CN(C)[C@@H]1C(=O)C(C(N)=O)=C(O)[C@@]2(O)C(=O)C3=C(O)c4c(O)cccc4[C@@](C)(O)[C@H]3[C@H](O)[C@@H]12 [Oxytetracycline (Terramycin)],0.26
8,CCC1=C[C@H]2CN3CCc4c([nH]c5ccccc45)[C@](C(=O)OC)(C2)[C@H]13 [Catharanthine],-0.22
9,CN1[C@@H]2C[C@@H](OC(=O)[C@H](CO)c3ccccc3)C[C@H]1[C@@H]1O[C@@H]12 [Scopolamine HBr trihydrate],-0.22
10,COc1ccc(C=O)cc1 [p-Anisaldehyde],-0.16
11,NC(=O)CN1CCCC1=O [Piracetam],0.98
12,CN(C)[C@@H]1C(=O)C(C(N)=O)=C(O)[C@@]2(O)C(=O)C3=C(O)c4c(O)cccc4[C@@](C)(O)[C@H]3C[C@@H]12 [Tetracycline HCl],-0.58
13,CCCCCCCCCCCCCCCC[n+]1ccccc1 [Cetylpyridinium Chloride],49.4
14,CC(=O)O[C@H]1C[C@@H]2CC[C@@H]3[C@H](CC[C@@]4(C)[C@H]3C[C@H]([N+]3(C)CCCCC3)[C@@H]4OC(C)=O)[C@@]2(C)C[C@@H]1[N+]1(C)CCCCC1 [Pancuronium dibromide],-0.93
15,CC[N+](C)(CC)CCOC(=O)C(O)(c1ccccc1)c1ccccc1 [Methylbenactyzine Bromide],-1.18
16,CN1C(=O)COc2c(C(=O)NC3CN4CCC3CC4)cc(Cl)cc21 (centres undefined) [Azasetron HCl],0.19
17,COc1ccc2c(c1)[C@]13CCCC[C@@H]1[C@H](C2)N(C)CC3 [Dextromethorphan hydrobromide hydrate],-0.5

row,SMILES,z-score of subpopulation abundance
1,N#Cc1nn(-c2c(Cl)cc(C(F)(F)F)cc2Cl)c(N)c1[S+]([O-])C(F)(F)F (centres undefined) [Fipronil],-0.22
2,CC1(C)SC2C(N)C(=O)N2C1C(=O)O (centres undefined) [6-Aminopenicillanic acid],-0.72
3,"NCC(O)c1ccc(O)cc1 (racemic) [(+,-)-Octopamine HCl]",-0.38
4,O=C(O[C@H]1C[C@H]2CC[C@@H](C1)[N+]21CCCC1)C(O)(c1ccccc1)c1ccccc1 [Trospium chloride],-0.2
5,COc1ccc2[nH]cc(CCN)c2c1 [5-Methoxytryptamine],0.69
6,C[N+]12CCC(CC1)C(OC(=O)C(O)(c1ccccc1)c1ccccc1)C2 (centres undefined) [Clidinium Bromide],0.51
7,CCOC(=O)Nc1ccc(NCc2ccc(F)cc2)cc1N [Retigabine 2HCl],-0.39
8,CC[C@@]1(O)C(=O)OCc2c1cc1n(c2=O)Cc2cc3ccccc3nc2-1 [Camptothecin],-0.44
9,C[C@H]1O[C@H](O[C@H]2[C@H](O)[C@@H](O)[C@@H](O)[C@H](O)[C@@H]2O)[C@@H](N)C[C@@H]1NC(=N)C(=O)O [Kasugamycin hydrochloride],-0.04
10,CC(C)=CCOc1c2occc2cc2ccc(=O)oc12 [Imperatorin],0.23
11,CCN(C)C(=O)Oc1cccc([C@H](C)N(C)C)c1 [Rivastigmine Tartrate],-0.16
12,CN[C@@H]1[C@@H](O)[C@@H](O[C@@H]2[C@@H](O)[C@H](O[C@H]3O[C@H](CN)CC[C@H]3N)[C@@H](N)C[C@H]2N)OC[C@]1(C)O.CN[C@@H]1[C@@H](O)[C@@H](O[C@@H]2[C@@H](O)[C@H](O[C@H]3O[C@H]([C@@H](C)N)CC[C@H]3N)[C@@H](N)C[C@H]2N)OC[C@]1(C)O.CN[C@@H]1[C@@H](O)[C@@H](O[C@@H]2[C@@H](O)[C@H](O[C@H]3O[C@H]([C@@H](C)NC)CC[C@H]3N)[C@@H](N)C[C@H]2N)OC[C@]1(C)O [Gentamicin Sulfate],0.46
13,C[C@@H]1O[C@@H](O[C@H]2C[C@@H](O)[C@]3(CO)[C@H]4[C@H](O)C[C@]5(C)[C@@H](C6=CC(=O)OC6)CC[C@]5(O)[C@@H]4CC[C@]3(O)C2)[C@H](O)[C@H](O)[C@H]1O [Ouabain],-0.91
14,C[N+]1(C)[C@@H]2C[C@@H](OC(=O)[C@H](CO)c3ccccc3)C[C@H]1[C@@H]1O[C@@H]12 [Methscopolamine],0.24
15,Cc1cc(O)ccc1Cl [Chlorocresol],-0.16
16,CCN(CC)CCOC(=O)C(O)(c1ccccc1)c1ccccc1 [Benactyzine hydrochloride],1.13
17,CC(NC(C)(C)C)C(=O)c1cccc(Cl)c1 (centres undefined) [Amfebutamone (Bupropion) HCl],0.09
